# High-throughput results as filed in PubChem BioAssay.
# pS6 MEF inh = Acumen qHTS Assay for Inhibitors of the mTORC1 Signaling Pathway in MEF (Tsc2-/-, p53-/-) Cells: Sytravon; Tsc2-/- p53-/- MEF, phospho-rpS6 immunofluorescence/PI, 24 h; 44,000 compounds, 0.78% hits; Potency, µM (titrated, usually from 38.3 µM), for inactives: at the highest dose activity change, negative = inhibition, hits mostly inhibitors;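 further: potency means the concentration at half of the fitted maximal effect; plate controls were DMSO for no effect and rapamycin for full effect; nearly all actives have a fitted effect of over 50% in size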
#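 Compounds act on Tsc2-/-, p53-/- fibroblasts carrying an empty vector for 24 h before fixation and dual staining for phospho-S6 and DNA (propidium iodide). Values are percentages of cells above a rapamycin-defined pS6/PI threshold.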
# PMP22 txn prim = Cell-based coincidence reporter assay to measure PMP22 gene transcription in S16 Pmp22-F2sN cells - Primary screen; S16 Pmp22-F2sN Schwann cells, FLuc/NLuc coincidence luminescence, 24 h; Potency, µM (titrated, usually from 57.5 µM), for the others: top-dose activity change, negative = inhibition, usual class: inhibitors; 43,000 compounds, 2% hits; AID 1508649, 2021; active means clear falling dose curves in both reporters; inconclusive means both reporters move, but less clearly or upward; inactive means either reporter flat; the % is the NLuc reporter signal; further: potency means the concentration at half of the fitted maximal effect; on the % scale 0 is the no-effect control and ±100 the full control effect
#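 Luminescent read-out of sequential FLuc and NLuc signals from a reporter embedded in the Pmp22 3' UTR of S16 Schwann cells, taken after 24 h compound exposure at 37C; compounds reducing both signals score as inhibitors of expression.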
# HTT-AS promoter = Primary qHTS for Identification of Small Molecule Activators of Huntingtin-Antisense Promoter Activity | HEK293 HTT-AS promoter firefly luciferase reporter, 24 h; response scale: percent change from vehicle, -100% = no light | Potency, µM (highest dose often 57.5 µM), inactives show at the top dose activity change, positive = activation, most hits filed as activators | 48,000 compounds, 0.24% hits | AID 1508624, 2021; further: potency means the concentration at half of the fitted maximal effect; nearly all actives have a fitted effect of over 55% in size
#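 HEK293 Fluc reporter, 2,500 cells/well, 24 h pre-culture; cpds up to 57.5 uM final, 24 h 37 degrees C; Dual-Glo, 10 min RT; normalized vehicle = 0%, zero RLU = -100%.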
# HTT promoter inh = Primary qHTS for Identification of Small Molecule Inhibitors of Huntingtin Promoter Activity | HEK293 HTT promoter firefly luciferase reporter, 24 h | 48,000 compounds, 0.93% hits | Potency, µM (top dose mostly 57.5 µM), inactives show at the top dose activity change, negative = inhibition, usual class: inhibitors; further: potency means the concentration at half of the fitted maximal effect; nearly all actives have a fitted effect of over 50% in size
#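 Quantitative HTS used concentration series of up to 57.5 uM final on HEK293 luciferase reporter cells, 24 h at 37 degrees C. Readout was Dual-Glo firefly luminescence.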
# OvCa metastasis = Primary qHTS assay for Inhibitors of ovarian cancer metastasis using an organotypic tumor microenvironment (TME) model | AID 1963576, 2024 | 46,000 compounds, 0.1% hits | Potency, µM (titrated, usually from 45.8 µM), for the others: at the top dose activity change, negative = inhibition, usual class: inhibitors | SKOV3ip1-GFP adhesion/invasion on 3D omental model, fluorescence;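 further: potency means the concentration at half of the fitted maximal effect; plate controls were DMSO wells for no effect and tomatine positive control wells for full effect; nearly all actives have a fitted effect of over 65% in size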
#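 A 3D layer of primary human omental fibroblasts, mesothelial cells, fibronectin and collagen I, grown 48 hr, received SKOV3ip1-GFP cells in serum-free medium plus compounds at 0.36-46 umol/L. After 2 hr RT and 16 hr 37 C, fixed adherent GFP cells were counted; normalized to DMSO and tomatine.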
# S16 F2sN tox = Cell viability qHTS assay in S16 Pmp22-F2sN cells; 43,000 compounds, 0.48% hits; AID 1508642, 2021; Potency, µM (highest dose often 57.5 µM), for the others: top-dose activity change, negative = cytotoxicity, most hits filed as cytotoxic; S16 Pmp22-F2sN Schwann cells viability, CellTiter-Glo, 24 h; further: potency means the concentration at half of the fitted maximal effect; on the % scale 0 is the no-effect control and ±100 the full control effect; nearly all actives have a fitted effect of over 65% in size
#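 Used to flag compounds lowering reporter output through toxicity, this quantitative HTS measures ATP-based CellTiter-Glo luminescence in S16 Pmp22-F2sN Schwann cells after 24 h compound exposure at 37C.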
# NLuc sat counter = Biochemical NLuc saturation counterscreen for small molecule modulators of PMP22 gene expression - Nano-Glo assay; shares compounds with PMP22 txn prim; Secreted NLuc enzyme (filtered S16 cell medium), Nano-Glo luminescence; Potency, µM (highest dose often 57.5 µM), for the others: at the highest dose activity change, negative = inhibition, actives largely listed as inhibitors; 690 compounds, 4% hits; AID 1508638, 2021; further: potency means the concentration at half of the fitted maximal effect; on the % scale 0 is the no-effect control and ±100 the full control effect
# NLuc Km ctr = Biochemical coelenterazine-based NLuc counterscreen for small molecule modulators of PMP22 gene expression - Km assay; Potency, µM (series often up to 57.5 µM), without a hit: top-dose activity change, negative = inhibition, actives largely listed as inhibitors; 690 compounds, 5% hits; secreted NLuc enzyme, coelenterazine luminescence, Km conditions; shares compounds with PMP22 txn prim; further: potency means the concentration at half of the fitted maximal effect; on the % scale 0 is the no-effect control and ±100 the full control effect
# FLuc ctr PMP22 = Biochemical FLuc counterscreen for small molecule modulators of PMP22 gene expression; shares compounds with PMP22 txn prim; purified P. pyralis FLuc, luminescence, 10 min; Potency, µM (highest dose often 57.5 µM), for inactives: at the top dose activity, negative = inhibition, most hits filed as inhibitors; 690 tested, under 10 active; further: % of control where 0% means no effect
# Target sequence (P08659 whole entry, looked up): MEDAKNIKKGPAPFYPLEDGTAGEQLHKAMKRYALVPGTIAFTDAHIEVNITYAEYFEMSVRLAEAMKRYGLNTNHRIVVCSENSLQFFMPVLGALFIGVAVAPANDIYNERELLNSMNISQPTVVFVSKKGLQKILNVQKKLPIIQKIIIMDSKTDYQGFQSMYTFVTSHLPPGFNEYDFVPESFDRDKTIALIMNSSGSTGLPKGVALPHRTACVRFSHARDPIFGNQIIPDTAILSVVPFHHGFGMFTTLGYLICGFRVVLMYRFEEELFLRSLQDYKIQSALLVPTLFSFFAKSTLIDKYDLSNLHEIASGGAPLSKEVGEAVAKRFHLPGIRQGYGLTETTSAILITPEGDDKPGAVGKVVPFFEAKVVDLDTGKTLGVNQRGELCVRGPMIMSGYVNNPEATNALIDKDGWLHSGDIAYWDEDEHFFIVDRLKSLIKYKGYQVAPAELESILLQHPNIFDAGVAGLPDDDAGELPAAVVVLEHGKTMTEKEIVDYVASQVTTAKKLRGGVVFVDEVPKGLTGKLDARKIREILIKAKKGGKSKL
# S16 F2sN tox cnf = Cell viability qHTS assay in S16 Pmp22-F2sN cells - Confirmatory screen. 690 compounds, 7% hits. Potency, µM (highest dose often 57.5 µM), for inactives: top-dose activity change, negative = viability loss, actives largely listed as cytotoxic. S16 Schwann cells viability, CellTiter-Glo ATP luminescence, 24 h. shares compounds with PMP22 txn prim; further: potency means the concentration at half of the fitted maximal effect; on the % scale 0 is the no-effect control and ±100 the full control effect
# PMP22 txn conf = Cell-based coincidence reporter assay to measure PMP22 gene transcription in S16 Pmp22-F2sN cells - Confirmatory screen | S16 Schwann cells Pmp22-F2sN, dual luciferase, 24 h | AID 1508646, 2021 | shares compounds with PMP22 txn prim | 690 compounds, 22% hits | Potency, µM (doses to about 57.5 µM), inactives show at the highest dose activity change, negative = inhibition, hits mostly inhibitors; active means clear falling dose curves in both reporters; inconclusive means both reporters move, but less clearly or upward; inactive means either reporter flat; the % is the FLuc reporter signal; further: potency means the concentration at half of the fitted maximal effect
# * = called active by the depositor; i = inactive; ? = inconclusive; . = not tested or not shown; [ ] = another dose, or the depositor's remark. An excerpt weighted towards active compounds, which were near 3.6% of everything screened. Unless noted, the call rests on the fitted dose curve; in most records, active means well fitted curve in the direction sought with a large enough effect; inconclusive means small, poorly fitted or top-dose-only effect, or another doubt; inactive means no such curve, though single readings can be large; an effect the other way counts as inactive or inconclusive.
SMILES,pS6 MEF inh,PMP22 txn prim,HTT-AS promoter,HTT promoter inh,OvCa metastasis,S16 F2sN tox,NLuc sat counter,NLuc Km ctr,FLuc ctr PMP22,S16 F2sN tox cnf,PMP22 txn conf
CCc1cccc(C)c1NC(=O)c1nc2ccccc2nc1N1CCCCC1,-8%,?,-3%,-16%,-5%,0%,-5%,?,2%,9%,-27%
NC(N)=Nc1nc(CSCCC(N)=NS(N)(=O)=O)cs1,.,.,-27%,19%,13%,.,.,.,.,.,.
CCOc1ccccc1-c1noc(CSc2nnc(-c3ccccc3)n2-c2cccc(C)c2)n1,-1%,?,-25%,?,-4%,5%,.,.,.,.,.
COc1ccc(CN2CCc3c(c(=O)n4ncc(C(=O)N5CCN(c6ccc(F)cc6)CC5)c4n3C)C2)cc1,3%,?,-51%,13µM*,i,-30%,.,.,.,.,.
Cc1cccc(-c2c3c(=O)n(C)c(=O)n(C)c3c3c(C)nc4ccccc4n23)c1,-12%,13µM*,-3%[11.5 µM],-10%[11.5 µM],8%,-25%,-7%,-15%,2%,4%,-53%
CNC(=O)c1ccc(C)c(-n2c(C)cc(OCc3ccc(F)cc3F)c(Br)c2=O)c1,.,.,2%,-8%,5%,.,.,.,.,.,.
CC(=O)c1ccc(NC(=O)CCOc2ccccc2)cc1,-5%,-2%,?,47%,-9%,?,.,.,.,.,.
CCN(CC)CCCCNc1nc2cc(Cl)c(Cl)cc2nc1-c1ccc(-c2cccs2)s1,.,.,-24%,?,-13%,.,.,.,.,.,.
O=C(c1cc(O)c(O)c(O)c1)c1ccc(O)c(O)c1O,.,.,0%,0%,.,.,.,.,.,.,.
NC(=O)C1(N2CCCCC2)CCN(CCCN2c3ccccc3CCc3ccc(Cl)cc32)CC1,.,.,-38%,?,.,.,.,.,.,.,.
COc1ccc(Nc2cc(-c3cnc(N)nc3)nc(N3CCOCC3)n2)cn1,.,.,-34%,?,-15%,.,.,.,.,.,.
Cc1ccc(CNC(=O)CSc2nc3ccsc3c(=O)n2-c2ccc(Br)cc2)cc1,-5%,?,-14%,-12%,15%,4%,.,.,.,.,.
O=c1[nH]nc(OCCCc2ccc(Cl)cc2)c(NCc2cccnc2)c1Br,.,.,-31%,?,-3%,.,.,.,.,.,.
CCCOc1ccc(CN2C(=O)C(=O)c3cccc(C)c32)cc1,?,11µM*,-28%,?,?,-7%,?,?,-16%,?,?
Cc1ccc(CSc2nc3ccc(NC(=O)COc4ccccc4)cc3s2)cc1,1%,15µM*,-9%,0%,-6%,7%,1%,2%,6%,-16%,-25%
O=C(Cn1cc(C(=O)C2CCCCC2)c2ccccc21)Nc1ccccc1Cl,-9%,9.5µM*,-34%,?,8%,-22%,-5%,8%,-9%,-10%,?
O=C(CSc1c2c(nc3ccc(Cl)cc13)CCCC2)N1CCN(c2cccc(Cl)c2)CC1,-19%,20µM*,-52%,?,-9%,-12%,-8%,-1%,0%,17%,?
CCOc1ccc(C(=O)Nc2ccc3nc(SCc4ccccc4)sc3c2)cc1,-13%,8.9µM*,-18%,-20%,10%,9%,-7%,2%,3%,?,18µM*
Cc1ccc(Cl)cc1NC(=O)c1oc2ccc(S(=O)(=O)N3CCC4(CC3)OCCO4)cc2c1C,8%,7.5µM*,-13%,-7%,i,3%,-11%,2%,1%,?,?
COc1ccc(-c2noc(CSc3nnc(C)n3-c3ccc(C)cc3)n2)cc1OC,4%,12µM*,-37%,?,i,-18%,22µM*,14µM*,-16%,?,-44%
Cc1cccc(N(C)S(=O)(=O)c2ccc(-c3cc(C)no3)s2)c1,-19%,7.6µM*,-44%,?,i,-17%,?,?,-12%,-14%,?
CCc1nnc(SCc2ccc(F)cc2Cl)c2cc3sccc3n12,4%,-13%,-2%,8%,3%,19%,.,.,.,.,.
